# Assay results as given in ChEMBL document CHEMBL3988442, “University of Dundee, Small-Polar-MMV Screening Library” (2021).
# For some of these results: Measured potencies and affinities stand elsewhere.
# Legend:
# Parameters in all cases: scale not given: direction of the effect not stated beside the values
# [1] = target: Protein translocase subunit SecA (Escherichia coli (strain K12)) (UniProt P10408); test: Assay to Identify E. coli SecA ATPase Inhibitors; format: functional; settings: 30 µM
# [2] = target: T1, Ubiquitin-activating enzyme e1, putative (Leishmania donovani (strain BPK282A1)) (UniProt E9BSI1); test: Leishmania donovani Ubiquitin Activating Enzyme (LdE1); format: functional; settings: 30 µM
# T1 sequence (whole entry): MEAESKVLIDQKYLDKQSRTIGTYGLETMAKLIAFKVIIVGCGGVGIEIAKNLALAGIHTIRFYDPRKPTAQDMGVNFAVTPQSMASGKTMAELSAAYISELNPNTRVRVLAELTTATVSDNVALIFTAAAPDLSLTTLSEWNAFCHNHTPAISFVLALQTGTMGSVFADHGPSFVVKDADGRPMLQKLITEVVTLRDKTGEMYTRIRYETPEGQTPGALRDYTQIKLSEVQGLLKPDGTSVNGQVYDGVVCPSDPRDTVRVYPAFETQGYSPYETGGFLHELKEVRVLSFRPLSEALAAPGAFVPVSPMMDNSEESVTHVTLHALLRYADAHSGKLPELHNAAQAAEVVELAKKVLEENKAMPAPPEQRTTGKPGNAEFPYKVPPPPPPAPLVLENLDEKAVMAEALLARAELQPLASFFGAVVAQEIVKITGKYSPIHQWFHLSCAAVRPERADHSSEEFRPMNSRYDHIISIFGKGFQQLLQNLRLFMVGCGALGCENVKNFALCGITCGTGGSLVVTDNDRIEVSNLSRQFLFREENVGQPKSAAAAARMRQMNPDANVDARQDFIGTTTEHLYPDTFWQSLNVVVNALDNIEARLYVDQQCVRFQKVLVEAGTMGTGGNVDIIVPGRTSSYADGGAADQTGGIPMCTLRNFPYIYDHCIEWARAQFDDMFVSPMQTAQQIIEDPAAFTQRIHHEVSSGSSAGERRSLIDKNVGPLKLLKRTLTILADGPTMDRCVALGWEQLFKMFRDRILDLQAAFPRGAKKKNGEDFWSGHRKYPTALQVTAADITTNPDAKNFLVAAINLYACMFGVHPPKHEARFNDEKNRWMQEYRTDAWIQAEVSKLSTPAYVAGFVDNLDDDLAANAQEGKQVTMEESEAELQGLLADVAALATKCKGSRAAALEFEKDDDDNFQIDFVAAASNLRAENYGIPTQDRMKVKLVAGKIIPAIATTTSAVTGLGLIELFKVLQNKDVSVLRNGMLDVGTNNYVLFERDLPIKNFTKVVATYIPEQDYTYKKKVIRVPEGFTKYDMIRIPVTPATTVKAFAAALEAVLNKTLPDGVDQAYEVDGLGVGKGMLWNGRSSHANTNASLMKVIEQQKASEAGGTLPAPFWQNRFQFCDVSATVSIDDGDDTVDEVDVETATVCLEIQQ
# [3] = target: AMP-activated protein kinase, AMPK (Homo sapiens) (UniProt P54646+O43741+P54619+Q9UGJ0+Q9Y478+Q13131+Q9UGI9); test: AMP-dependent Kinase enzyme assay. An in vitro enzyme assay that detects ADP turnover that is directly proportional to AMPK activity. This uses naive AMPK that is activated during the assay with MK-8722; format: functional; settings: 30 µM
# [4] = target: Sialic acid-binding Ig-like lectin 9 (Homo sapiens) (UniProt Q9Y336); test: Hs-Siglec9 ALPHAscreen SOP 20170721; settings: 10 µM
# Trypanosoma cruzi = test: Trypanosoma cruzi phosphomannomutase and mannose-1-phosphate guanylyltransferase assay; format: functional; settings: 10 µM
# [5] = target: T2, Arginase-2, mitochondrial (Homo sapiens) (UniProt P78540); test: in vitro enzyme assay to detect the production of urea directly proportional to the activity of Arginase II; format: functional; settings: 33.3 µM; also: in the data most compounds retested in dose-response had high values
# T2 sequence (whole entry): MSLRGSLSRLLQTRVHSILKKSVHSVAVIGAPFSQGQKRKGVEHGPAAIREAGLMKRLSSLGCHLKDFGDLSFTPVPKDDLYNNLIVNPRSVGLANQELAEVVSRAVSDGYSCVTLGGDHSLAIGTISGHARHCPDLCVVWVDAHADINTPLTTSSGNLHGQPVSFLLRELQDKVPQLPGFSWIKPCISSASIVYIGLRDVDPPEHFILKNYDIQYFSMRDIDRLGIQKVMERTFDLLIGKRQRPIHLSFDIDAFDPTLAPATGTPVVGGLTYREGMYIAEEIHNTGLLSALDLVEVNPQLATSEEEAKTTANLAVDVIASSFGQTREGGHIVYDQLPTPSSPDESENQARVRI
# [6] = target: T3, Proteasome subunit beta (Trypanosoma cruzi) (UniProt O96673); test: Trypanosoma cruzi proteasome chymotrypsin-like activity (TcProtChymo) assay.; also: in the data most compounds retested in dose-response had high values; format: functional; settings: 9.37 µM
# T3 sequence (whole entry): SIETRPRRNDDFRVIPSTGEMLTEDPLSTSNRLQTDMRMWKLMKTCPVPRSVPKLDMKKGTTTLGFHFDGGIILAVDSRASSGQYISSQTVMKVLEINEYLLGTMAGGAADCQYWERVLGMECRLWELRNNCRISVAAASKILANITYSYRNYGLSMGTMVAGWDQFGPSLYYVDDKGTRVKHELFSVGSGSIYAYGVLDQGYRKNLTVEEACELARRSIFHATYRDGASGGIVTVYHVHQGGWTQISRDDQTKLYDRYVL
# Homo sapiens = species: Homo sapiens; test: To identify inhibition of the IFN signalling (Jak-Stat) pathway via expression of an eGFP reporter gene under the control of an IFN-stimulated response element (ISRE) containing MxA promoter.; format: functional; settings: 30 µM
# [7] = target: T4, Tyrosyl-tRNA synthetase, putative (Trypanosoma cruzi (strain CL Brener)) (UniProt Q4DSP6); test: Trypanosoma cruzi tyrosyl tRNA synthetase (TcYRS) _High Tyrosine SOP; format: functional; settings: 30 µM; also: in the data most compounds retested in dose-response had high values
# T4 sequence (whole entry): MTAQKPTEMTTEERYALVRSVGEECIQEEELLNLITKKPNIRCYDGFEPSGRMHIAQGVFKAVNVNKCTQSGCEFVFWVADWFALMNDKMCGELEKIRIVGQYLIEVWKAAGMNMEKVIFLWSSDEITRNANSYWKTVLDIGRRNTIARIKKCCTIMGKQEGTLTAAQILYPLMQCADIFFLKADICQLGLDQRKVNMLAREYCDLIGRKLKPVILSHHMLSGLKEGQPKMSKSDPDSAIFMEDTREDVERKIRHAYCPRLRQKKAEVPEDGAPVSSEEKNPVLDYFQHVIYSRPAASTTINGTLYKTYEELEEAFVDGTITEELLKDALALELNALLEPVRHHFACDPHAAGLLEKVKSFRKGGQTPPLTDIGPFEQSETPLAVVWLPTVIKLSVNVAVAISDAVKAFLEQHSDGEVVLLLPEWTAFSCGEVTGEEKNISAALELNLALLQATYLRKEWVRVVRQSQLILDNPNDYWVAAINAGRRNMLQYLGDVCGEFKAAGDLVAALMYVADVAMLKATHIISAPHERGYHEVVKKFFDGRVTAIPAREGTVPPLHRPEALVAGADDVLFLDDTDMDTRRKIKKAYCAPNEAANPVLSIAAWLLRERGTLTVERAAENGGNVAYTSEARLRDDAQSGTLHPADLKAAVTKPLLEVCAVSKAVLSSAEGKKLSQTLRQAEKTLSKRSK
# [8] = target: T4, Tyrosyl-tRNA synthetase, putative (Trypanosoma cruzi (strain CL Brener)); test: Trypanosoma cruzi tyrosyl tRNA synthetase (TcYRS) SOP; format: functional; settings: 30 µM
# [9] = target: Chromo domain-containing protein 1 (Saccharomyces cerevisiae (strain ATCC 204508 / S288c) (Baker's yeast)) (UniProt P32657); test: ScCHD-1 Enzyme Inhibition Assay; format: functional; settings: 30 µM; also: in the data most compounds retested in dose-response had high values
# Chromo domain-containing protein 1 (Saccharomyces cerevisiae (strain ATCC 204508 / S288c) (Baker's yeast)), sequence (P32657 whole entry, the tested form may be a part): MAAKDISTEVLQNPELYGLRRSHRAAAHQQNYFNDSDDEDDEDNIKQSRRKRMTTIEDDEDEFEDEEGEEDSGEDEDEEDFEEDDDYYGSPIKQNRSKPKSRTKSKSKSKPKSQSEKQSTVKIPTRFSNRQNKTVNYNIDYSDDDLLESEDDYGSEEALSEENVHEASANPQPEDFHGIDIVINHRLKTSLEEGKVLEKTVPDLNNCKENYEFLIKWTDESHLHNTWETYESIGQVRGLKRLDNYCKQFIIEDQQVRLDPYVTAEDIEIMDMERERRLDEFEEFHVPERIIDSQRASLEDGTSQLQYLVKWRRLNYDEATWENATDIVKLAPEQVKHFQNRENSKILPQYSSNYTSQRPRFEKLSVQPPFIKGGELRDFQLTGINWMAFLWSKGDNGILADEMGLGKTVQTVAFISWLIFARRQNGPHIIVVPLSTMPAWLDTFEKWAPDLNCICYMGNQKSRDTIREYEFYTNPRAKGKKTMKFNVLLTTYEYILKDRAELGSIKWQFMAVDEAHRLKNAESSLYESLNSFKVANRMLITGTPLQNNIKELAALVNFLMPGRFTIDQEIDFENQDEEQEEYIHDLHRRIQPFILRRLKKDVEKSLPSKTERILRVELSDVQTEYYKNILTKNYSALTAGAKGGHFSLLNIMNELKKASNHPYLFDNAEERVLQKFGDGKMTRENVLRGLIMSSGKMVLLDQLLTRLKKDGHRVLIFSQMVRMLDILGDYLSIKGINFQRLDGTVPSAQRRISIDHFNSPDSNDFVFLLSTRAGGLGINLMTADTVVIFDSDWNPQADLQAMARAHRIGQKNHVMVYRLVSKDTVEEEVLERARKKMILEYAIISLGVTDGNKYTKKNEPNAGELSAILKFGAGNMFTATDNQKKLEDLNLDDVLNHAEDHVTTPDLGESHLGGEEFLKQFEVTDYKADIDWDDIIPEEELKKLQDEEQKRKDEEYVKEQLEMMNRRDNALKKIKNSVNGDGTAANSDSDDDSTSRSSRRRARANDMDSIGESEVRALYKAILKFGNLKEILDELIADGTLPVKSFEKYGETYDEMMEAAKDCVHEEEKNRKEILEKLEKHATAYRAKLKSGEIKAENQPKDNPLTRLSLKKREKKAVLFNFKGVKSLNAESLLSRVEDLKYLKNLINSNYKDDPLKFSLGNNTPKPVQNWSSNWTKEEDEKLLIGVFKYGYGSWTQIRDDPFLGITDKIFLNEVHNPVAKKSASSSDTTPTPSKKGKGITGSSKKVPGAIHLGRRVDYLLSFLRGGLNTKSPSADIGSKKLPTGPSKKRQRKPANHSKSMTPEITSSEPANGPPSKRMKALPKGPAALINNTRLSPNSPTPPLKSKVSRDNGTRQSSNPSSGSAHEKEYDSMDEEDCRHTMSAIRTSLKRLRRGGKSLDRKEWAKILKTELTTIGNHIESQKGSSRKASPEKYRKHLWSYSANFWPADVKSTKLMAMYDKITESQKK
# Protein translocase subunit SecA (Escherichia coli (strain K12)), sequence (P10408 whole entry): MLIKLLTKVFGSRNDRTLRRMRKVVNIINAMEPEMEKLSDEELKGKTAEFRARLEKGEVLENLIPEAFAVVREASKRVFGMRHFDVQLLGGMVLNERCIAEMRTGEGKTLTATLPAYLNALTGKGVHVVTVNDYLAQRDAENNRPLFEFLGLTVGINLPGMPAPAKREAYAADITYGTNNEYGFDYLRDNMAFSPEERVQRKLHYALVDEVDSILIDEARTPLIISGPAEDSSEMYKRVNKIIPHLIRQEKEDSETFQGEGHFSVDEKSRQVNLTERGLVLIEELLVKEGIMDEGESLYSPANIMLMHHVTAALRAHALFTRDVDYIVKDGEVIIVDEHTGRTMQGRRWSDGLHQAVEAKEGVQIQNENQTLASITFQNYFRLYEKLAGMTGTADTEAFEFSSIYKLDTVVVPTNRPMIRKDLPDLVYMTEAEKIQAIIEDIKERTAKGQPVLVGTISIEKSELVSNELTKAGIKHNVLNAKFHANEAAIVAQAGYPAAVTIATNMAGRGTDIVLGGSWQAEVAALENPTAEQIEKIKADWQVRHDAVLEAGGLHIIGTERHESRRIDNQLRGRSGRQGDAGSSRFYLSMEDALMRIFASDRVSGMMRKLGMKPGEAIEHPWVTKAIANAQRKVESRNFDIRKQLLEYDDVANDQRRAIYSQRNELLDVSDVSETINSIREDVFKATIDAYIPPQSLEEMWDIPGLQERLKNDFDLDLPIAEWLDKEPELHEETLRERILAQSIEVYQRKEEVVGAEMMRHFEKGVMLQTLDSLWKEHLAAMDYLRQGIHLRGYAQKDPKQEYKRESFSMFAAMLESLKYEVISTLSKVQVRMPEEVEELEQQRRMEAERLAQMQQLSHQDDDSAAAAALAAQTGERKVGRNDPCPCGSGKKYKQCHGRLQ
# Sialic acid-binding Ig-like lectin 9 (Homo sapiens), sequence (Q9Y336 whole entry): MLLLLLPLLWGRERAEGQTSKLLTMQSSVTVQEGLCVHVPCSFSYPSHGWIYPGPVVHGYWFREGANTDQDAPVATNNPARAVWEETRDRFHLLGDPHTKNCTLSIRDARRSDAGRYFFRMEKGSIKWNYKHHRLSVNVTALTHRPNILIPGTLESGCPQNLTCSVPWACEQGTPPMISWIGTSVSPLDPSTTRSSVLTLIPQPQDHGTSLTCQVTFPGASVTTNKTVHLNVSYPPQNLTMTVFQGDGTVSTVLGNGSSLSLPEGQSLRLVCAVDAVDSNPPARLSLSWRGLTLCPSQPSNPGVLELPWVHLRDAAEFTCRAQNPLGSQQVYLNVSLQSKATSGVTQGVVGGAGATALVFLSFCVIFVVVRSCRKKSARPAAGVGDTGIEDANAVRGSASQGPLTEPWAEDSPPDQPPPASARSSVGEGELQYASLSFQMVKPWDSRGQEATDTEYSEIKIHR
Structure (SMILES),Percent Effect [1] [%],Percent Effect [2] [%],Percent Effect [3] [%],Percent Effect [4] [%],Percent Effect (Trypanosoma cruzi) [%],Percent Effect [5] [%],Percent Effect [6] [%],Percent Effect (Homo sapiens) [%],Percent Effect [7] [%],Percent Effect [8] [%],Percent Effect [9] [%]
COC(=O)c1sccc1S(=O)(=O)N1CCC(Oc2cccnn2)CC1,-0.0971,-5.48,16.5,-5.94,-3.33,1.36,9.58,9.58,-6.45,0,-3.65
Cc1cc(C)cc(-c2cccc(CC3(C(=O)O)CCOCC3)c2)c1,-0.147,4.05,37.7,5.76,-8.1,-9.05,15.1,31.5,-26.9,-45.5,-6.99
CCOC(=O)N1CCN(C(=O)CCn2ccc3c(OC)cccc32)CC1,-0.914,0,-4.91,2.66,-6.91,-10.7,15.8,35,2.13,-2.6,-1.25
CCN1CC2(CC1=O)CN(Cc1cccs1)CCN(C(=O)C(C)C)C2 (stereo not given),-5.19,-5.41,2.9,-2.56,-2.73,-3.33,7.35,-3.43,4.95,11,4.59
c1cnc(N2CCOCC3(CCCN(CC4CC4)C3)C2)cn1 (stereo not given),-1.84,5.33,1.73,4.28,-1.74,-52.5,6.84,-10.7,4.17,5,-4.17
N#Cc1cc(NS(=O)(=O)c2ccc(C(=O)O)cc2F)ccc1F,-2.74,-13.5,-2.89,0.735,-0.472,4.41,-3.24,-0.301,0.493,1.24,-0.823
COc1c(C)cnc(CN2CCC(C(=O)N(C)C)CC2)c1C,-5.69,5.2,0.364,10.3,2.81,1.42,9.46,-0.558,1.94,7.32,-6.93
Cc1nn(C(C)C)c(C)c1NC(=O)c1ccccc1,-2.77,2.74,-0.803,6.74,4.17,-2.4,14.5,-0.0619,7.29,-3.7,-1.66
CN(C)C(=O)C1CCCN1CCCNC(=O)c1ccccc1F (stereo not given),-2.29,8.22,-4.32,2.43,-0.783,0.909,15.6,12.8,5.38,12.5,-3.39
COC(=O)C1CCN(c2cncc(-n3nc(C)cc3C)n2)CC1,-4,0,4.1,5.66,-7.03,4.17,15.6,12.6,3.96,3.66,-8.43
CC(=O)N1CCCN(C(=O)CCc2c(C)noc2C)CC1,-5.5,18.4,-6.52,-3.87,3.95,0.766,9.52,9.31,8.33,19.5,-11.2
O=C(C[C@@H]1COC[C@H]2CN(Cc3ccncc3)C[C@@H]12)N1CCOCC1,-1.31,12,-1.49,2.73,-6.88,-17.4,10.5,-2.62,0,2.56,-5.74
Cn1ccnc1N1CCN(C(=O)Cc2ccc(F)cc2)CC1,-3.69,13,5.01,3.61,2.86,0.645,17.6,14.3,6.35,11.5,-9.3
Cn1ncc2c1C(COCC1CC1)CN(Cc1nccs1)C2 (stereo not given),-1.87,15.6,-6.52,0.425,1.87,5.81,1.92,28.4,8.47,14.1,-10.6
Cc1nc(N2CCN(C(=O)C3CC3)CC2)c2c(n1)c(C)nn2C,-1.08,6.67,0.162,0.614,3.73,-4.75,10.2,18.7,6.35,12.8,-11.8
Cc1nn(C)c2c(NCCCn3cccn3)ncnc12,-1.47,9.33,2.34,-1.8,3.34,-3.35,21.6,-12.4,2.12,15.4,-7.78
CC(Oc1ccccc1C(F)(F)F)C(=O)NS(=O)(=O)C(C)C (stereo not given),7.54,0,5.54,-3.2,4.88,-2.92,14.1,-2.84,6.93,11,-6.88
OCC1CCCN1c1cc(NCCNc2ccccn2)ncn1 (stereo not given),-3.44,5.48,-4.46,-5.01,1.18,3.64,20.4,22.1,2.15,10,-7.12
CSCc1nc(C(C)(C)NC(=O)OC(C)(C)C)no1,-2.5,2.67,-2.2,1.89,7.3,-2.08,9.07,-12.6,-0.546,1.24,107
O=C(NC1CC1)[C@H]1CC[C@@H]2[C@@H](CCN2c2ncc(F)cn2)O1,-3.27,2.6,0.23,1.05,-0.688,-2.76,4.16,11,3.23,1.24,134
